Source: PubChem BioAssay (Tox21)
Records with an inconclusive call do not appear. Activity calls are given as the source filed them. Unless noted, the call rests on the fitted dose curve.

Columns and labels:
[1] = Nuclear factor erythroid 2-related factor 2/antioxidant responsive element (Nrf2/ARE) small molecule agonists: qHTS cell viability counter screen in human keratinocytes (AID 1919968; active means well fitted curve in the direction sought with a large enough effect in the repeat runs; an effect the other way counts as inactive or inconclusive; further: nearly all actives have a fitted effect of over 55% in size)
In short: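 CellTiter-Fluor fluorescence, read 1 h after reagent, gave viability in the same wells as the ARE-luciferase assay. KeratinoSens cells (1,500/well) had 23 h compound exposure at 37 C/5% CO2 following 5 h plating.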

[2] = Nuclear factor erythroid 2-related factor 2/antioxidant responsive element (Nrf2/ARE) small molecule agonists: luciferase reporter gene qHTS assay in human keratinocytes (AID 1919969); further: nearly all actives have a fitted effect of over 35% in size
[3] = biological target: KiSS-1 receptor (Homo sapiens) (UniProt Q969F8); test: Human kisspeptin (KISS1R) small molecule agonists, calcium flux assay in KISS1R-HEK293 cells (AID 1920064; active means well fitted curve in the direction sought with a large enough effect in the repeat runs; an effect the other way counts as inactive or inconclusive)
KiSS-1 receptor (Homo sapiens), sequence (Q969F8 whole entry, looked up): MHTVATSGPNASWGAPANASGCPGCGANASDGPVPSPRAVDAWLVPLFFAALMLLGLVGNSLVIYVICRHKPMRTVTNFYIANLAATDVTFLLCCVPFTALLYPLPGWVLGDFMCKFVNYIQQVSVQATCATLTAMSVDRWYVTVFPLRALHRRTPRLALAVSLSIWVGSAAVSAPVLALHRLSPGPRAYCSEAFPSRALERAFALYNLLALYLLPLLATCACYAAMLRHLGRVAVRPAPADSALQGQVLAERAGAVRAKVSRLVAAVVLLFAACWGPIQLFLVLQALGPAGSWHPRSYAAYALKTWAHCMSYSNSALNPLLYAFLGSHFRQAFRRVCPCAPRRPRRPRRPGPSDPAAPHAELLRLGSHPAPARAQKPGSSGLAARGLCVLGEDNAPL
In short: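 Agonist mode: intracellular calcium rise tracked at 1 s intervals over 3 min (480/540 nm) immediately after compound addition to dye-loaded KISS1R-HEK293 stable cells. Each compound tested at 15 concentrations in triplicate.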

[4] = p53 small molecule agonists, cell-based qHTS assay with rat liver microsomes (AID 1963578)
In short: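 Read-out is beta-lactamase reporter fluorescence (LiveBLAzer, 2 h, room temperature, dark) in p53RE-bla cells treated 16 h at 37 C with compound, rat liver microsomes and NADPH, both 0.5 mg/mL final.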

[5] = p53 small molecule agonists, cell-based qHTS assay with human liver microsomes: qHTS cell viability counter screen (AID 1963579); further: nearly all actives have a fitted effect of over 45% in size
In short: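 Cells carrying the p53 response-element beta-lactamase reporter are treated for 16 h at 37 C with test compounds in the presence of human liver microsomes and NADPH (both 0.5 mg/mL final); ATP-based CellTiter-Glo luminescence then reports viability.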

[6] = p53 small molecule agonists, cell-based qHTS assay with rat liver microsomes: qHTS cell viability counter screen (AID 1963580); further: nearly all actives have a fitted effect of over 45% in size
In short: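 Rat liver microsome (0.5 mg/mL final) and NADPH (0.5 mg/mL final) co-incubation with compounds for 16 h at 37 C on HCT-116 p53RE-bla cells; cytotoxicity taken from intracellular ATP luminescence.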

[7] = p53 small molecule agonists, cell-based qHTS assay (AID 1963582; active means well fitted activation curve with a large enough effect in the signal ratio in the repeat runs, not every such curve was filed as active; the % refers to the signal ratio)
In short: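 Read-out is beta-lactamase FRET fluorescence after 2 h at room temperature with LiveBLAzer B/G substrate. p53 response element-bla cells were treated 16 h at 37 C with compounds in DMSO, added 5 h after seeding.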

[8] = biological target: 5-hydroxytryptamine receptor 2A (Homo sapiens) (UniProt P28223); test: 5-hydroxytryptamine receptor 2A (HTR2A) small molecule antagonists, cell-based qHTS assay (AID 1963586); further: nearly all actives have a fitted effect of over 45% in size
5-hydroxytryptamine receptor 2A (Homo sapiens), sequence (P28223 whole entry, looked up): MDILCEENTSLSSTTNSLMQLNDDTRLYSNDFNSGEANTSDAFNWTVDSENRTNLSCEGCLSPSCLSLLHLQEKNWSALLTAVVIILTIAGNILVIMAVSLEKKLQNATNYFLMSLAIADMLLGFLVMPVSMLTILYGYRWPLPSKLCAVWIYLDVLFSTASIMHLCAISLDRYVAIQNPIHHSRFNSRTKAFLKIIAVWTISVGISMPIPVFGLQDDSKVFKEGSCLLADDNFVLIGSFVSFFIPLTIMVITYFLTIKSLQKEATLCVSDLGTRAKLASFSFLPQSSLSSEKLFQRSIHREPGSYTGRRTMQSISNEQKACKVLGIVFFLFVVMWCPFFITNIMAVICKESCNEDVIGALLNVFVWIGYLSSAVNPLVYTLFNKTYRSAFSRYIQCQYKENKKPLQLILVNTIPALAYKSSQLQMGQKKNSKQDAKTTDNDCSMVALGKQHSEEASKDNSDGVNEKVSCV
In short: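 CHO cells stably expressing human HTR2A were plated for 18 h at 37 C, then loaded with calcium dye for 1 h. Compounds were preincubated 5 min at room temperature before DOI (4 nM solution) was added. Kinetic fluorescence was read for 3 min.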

[9] = biological target: 5-hydroxytryptamine receptor 2A (Homo sapiens) (UniProt P28223); test: 5-hydroxytryptamine receptor 2A (HTR2A) small molecule agonists, cell-based qHTS assay (AID 1963587); further: nearly all actives have a fitted effect of over 30% in size
In short: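 Kinetic calcium-flux fluorescence (2 min, 1 sec intervals) after compound addition in agonist mode. HTR2A-CHO cells were cultured 18 h, then dye-loaded 1 h at 37 C.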

[10] = biological target: Muscarinic acetylcholine receptor M1 (Homo sapiens) (UniProt P11229); test: Cholinergic receptor muscarinic 1 (CHRM1) small molecule antagonists, cell-based qHTS assay (AID 1963588); further: nearly all actives have a fitted effect of over 40% in size
Muscarinic acetylcholine receptor M1 (Homo sapiens), sequence (P11229 whole entry, looked up): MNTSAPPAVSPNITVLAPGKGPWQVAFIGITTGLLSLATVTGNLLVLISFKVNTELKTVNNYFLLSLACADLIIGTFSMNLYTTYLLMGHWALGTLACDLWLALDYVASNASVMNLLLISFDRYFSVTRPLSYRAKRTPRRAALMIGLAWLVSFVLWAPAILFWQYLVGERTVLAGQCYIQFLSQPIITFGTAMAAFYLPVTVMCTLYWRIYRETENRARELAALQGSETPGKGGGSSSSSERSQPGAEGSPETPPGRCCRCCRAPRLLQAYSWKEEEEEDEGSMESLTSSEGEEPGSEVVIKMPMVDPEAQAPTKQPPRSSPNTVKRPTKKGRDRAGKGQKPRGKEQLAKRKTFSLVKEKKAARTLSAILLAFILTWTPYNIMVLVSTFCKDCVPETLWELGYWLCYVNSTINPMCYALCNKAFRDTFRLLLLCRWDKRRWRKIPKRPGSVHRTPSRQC
In short: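 Compounds were tested at 15 concentrations in three independent runs. Dye-loaded CHRM1-CHO cells were exposed 5 min at room temperature before stimulation by acetylcholine added at 50nM. Intracellular calcium was read kinetically on FDSS for 3 min.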

[11] = cAMP Responsive Elements (CRE) small molecule agonists, cell-based qHTS assay (AID 1963590)
In short: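 Agonist mode: compound added to CRE-bla HEK 293T cells (2,000/well, 18 h after plating) for 3 h at 37 C/5% CO2. Reporter activity detected via FRET beta-lactamase substrate, 2 h room-temperature loading.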

[12] = cAMP Responsive Elements (CRE) small molecule antagonists, cell-based qHTS assay (AID 1963591; active means well fitted inhibition curve with a large enough effect in the signal ratio in the repeat runs, not every such curve was filed as active; the % refers to the signal ratio)
In short: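 Antagonist mode: compounds are added alongside the adenylyl cyclase activator NKH477 (0.25 uM final) to CRE-bla HEK293T cells for 3 h. LiveBLAzer FRET substrate, 2 h at room temperature, reports bla expression.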

[13] = biological target: Beta-2 adrenergic receptor (Homo sapiens) (UniProt P07550); test: Adrenergic beta2 receptor (ADRB2) small molecule antagonists, cell-based qHTS assay (AID 1963592); further: series mostly up to about 92 µM; nearly all actives have a fitted effect of over 50% in size
Beta-2 adrenergic receptor (Homo sapiens), sequence (P07550 whole entry, looked up): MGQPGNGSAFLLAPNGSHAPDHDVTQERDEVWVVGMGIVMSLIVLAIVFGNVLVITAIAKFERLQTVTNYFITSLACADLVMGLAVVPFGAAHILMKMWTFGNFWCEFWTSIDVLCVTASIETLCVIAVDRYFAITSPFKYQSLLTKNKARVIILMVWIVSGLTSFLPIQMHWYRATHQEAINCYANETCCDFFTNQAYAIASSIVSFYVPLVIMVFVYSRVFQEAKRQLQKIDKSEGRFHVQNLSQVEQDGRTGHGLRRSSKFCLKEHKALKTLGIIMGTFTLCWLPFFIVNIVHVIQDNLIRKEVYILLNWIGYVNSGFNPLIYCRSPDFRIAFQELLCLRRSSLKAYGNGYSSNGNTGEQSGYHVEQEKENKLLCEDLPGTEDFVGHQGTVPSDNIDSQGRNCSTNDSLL
In short: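 Assay format: CHO-ADRB2 cells, 18-20hr seeding at 37C/5% CO2, then compound plus 1nM isoproterenol agonist mix for 0.5hr RT. Homogeneous time-resolved fluorescence cAMP detection after 1hr, expressed as 665/615 nm ratio.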

[14] = biological target: D(2) dopamine receptor (Homo sapiens) (UniProt P14416); test: Dopamine D2 receptor (DRD2) small molecule agonists, cell-based qHTS assay (AID 1963594); further: nearly all actives have a fitted effect of over 35% in size
D(2) dopamine receptor (Homo sapiens), sequence (P14416 whole entry, looked up): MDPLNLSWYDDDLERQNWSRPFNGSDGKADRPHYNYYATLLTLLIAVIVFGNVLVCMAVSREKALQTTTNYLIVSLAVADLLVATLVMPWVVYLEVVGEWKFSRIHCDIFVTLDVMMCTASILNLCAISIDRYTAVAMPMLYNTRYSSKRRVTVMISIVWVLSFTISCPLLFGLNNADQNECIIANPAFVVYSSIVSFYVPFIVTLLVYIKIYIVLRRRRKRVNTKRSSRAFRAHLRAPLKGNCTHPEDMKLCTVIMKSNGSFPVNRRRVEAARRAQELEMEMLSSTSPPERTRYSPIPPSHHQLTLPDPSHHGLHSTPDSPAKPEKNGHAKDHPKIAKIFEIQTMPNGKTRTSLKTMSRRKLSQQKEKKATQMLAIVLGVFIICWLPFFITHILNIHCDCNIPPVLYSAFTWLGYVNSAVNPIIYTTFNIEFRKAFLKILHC
In short: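 cAMP accumulation in DRD2-HEK293 cells measured by HTRF after 1 h detection; compounds added 10 min before NKH477 (200nM […]) forskolin-analogue stimulation, 30 min at room temperature, with Ro20-1724 present at 0.1 mM final.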

[15] = biological target: D(2) dopamine receptor (Homo sapiens) (UniProt P14416); test: Dopamine D2 receptor (DRD2) small molecule antagonists, cell-based qHTS assay (AID 1963595; active means well fitted inhibition curve with a large enough effect in the signal ratio in the repeat runs, with a control signal flat; the % refers to the signal ratio)
In short: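 HEK293 cells stably expressing DRD2, preincubated with 0.1 mM Ro20-1724 and compounds 10 min, were stimulated with 200 nM NKH477 plus 12 nM quinpirole for 30 min at room temperature; cAMP measured by HTRF (665/620 nm).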

[16] = G protein-coupled receptor (GPCR) small molecule agonists, calcium flux assay: HEK293 wild type cell line counter screen (AID 1920065)
In short: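 Calcium flux counter screen: compound added in agonist mode at 15 concentrations in triplicate to dye-loaded parental HEK293 cells. Fluorescence (480/540) read kinetically for 3 min; ATP served as positive control.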

[17] = p53 small molecule agonists, cell-based qHTS assay: qHTS cell viability counter screen (AID 1963581); further: nearly all actives have a fitted effect of over 45% in size
In short: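 Counter screen read by CellTiter-Glo luminescence (ATP content, 30 min at room temperature), run in the same wells as the beta-lactamase reporter read. HCT-116 p53RE-bla cells saw compounds for 16 h at 37 C.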

[18] = biological target: Beta-2 adrenergic receptor (Homo sapiens) (UniProt P07550); test: Adrenergic beta2 receptor (ADRB2) small molecule agonists, cell-based qHTS assay (AID 1963593);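 further: CHO cells stably overexpressing human ADRB2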
In short: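 CHO cells stably over-expressing ADRB2 were plated overnight at 37C, then dosed with compounds plus a stimulation mix containing 100uM IBMX and 25uM Ro-20-1724 for 0.5hr at room temperature. cAMP was measured by HTRF competition, 1hr.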

[19] = biological target: Muscarinic acetylcholine receptor M1 (Homo sapiens) (UniProt P11229); test: Cholinergic receptor muscarinic 1 (CHRM1) small molecule agonists, cell-based qHTS assay (AID 1963589); further: nearly all actives have a fitted effect of over 35% in size
In short: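 Agonist-mode calcium-flux screen: compounds at 15 concentrations, three independent runs, were pin-transferred onto dye-loaded human CHRM1-CHO cells. Fluorescence was then recorded kinetically every second over minutes.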

[20] = p53 small molecule agonists, cell-based qHTS assay with human liver microsomes (AID 1963577)
In short: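 Compounds act here after metabolic activation: human liver microsomes and NADPH, both at 0.5 mg/mL final, were co-added to p53RE-bla cells. Incubation ran 16 h at 37 C, followed by LiveBLAzer detection.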

Measured: Potency

CC(C)(C)C(=O)c1ccccc1
inactive: [1] | [2] | [3] | [4] | [5] | [6] | [7] | [8] | [9] | [10] | [11] | [12] | [13] | [14] | [15]

O=C(OCC(COC(=O)c1cccnc1)(COC(=O)c1cccnc1)COC(=O)c1cccnc1)c1cccnc1
inactive: [1] | [2] | [3] | [16] | [6] | [17] | [8] | [9] | [10] | [11] | [13] | [18] | [14] | [15]

CCCCC(CC)COS(=O)(=O)O (stereo not given)
inactive: [1] | [2] | [3] | [16] | [5] | [6] | [17] | [8] | [9] | [19] | [11] | [13] | [14] | [15]

CN(C)[C@@H]1C(=O)C(C(N)=O)=C(O)[C@@]2(O)C(=O)C3=C(O)c4c(O)ccc(Cl)c4[C@@H](O)[C@H]3C[C@@H]12
inactive: [1] | [2] | [3] | [16] | [5] | [6] | [17] | [8] | [9] | [19] | [13] | [18] | [14] | [15]

O=C(O)CO
inactive: [1] | [2] | [3] | [16] | [5] | [6] | [17] | [11] | [12] | [13]

CCOC(=O)[C@@](C)(N)Cc1ccc(O)c(O)c1
inactive: [1] | [2] | [3] | [16] | [5] | [6] | [17] | [8] | [9] | [10] | [11] | [12] | [13] | [14] | [15]

CCCCOCCOC(=O)COc1nc(Cl)c(Cl)cc1Cl
inactive: [1] | [2] | [16] | [20] | [4] | [5] | [6] | [7] | [11] | [12]

CCCC(CC)c1ccccc1 (stereo not given)
inactive: [1] | [2] | [16] | [20] | [4] | [5] | [6] | [17] | [7] | [8] | [9] | [10] | [19] | [11] | [12] | [13] | [14] | [15]
